# From ChEMBL document CHEMBL5606458, “ASAP - ZIKV NS2B-NS3 protease fluorescence single point” (2024)
# Out of some 2,700 compounds screened, about 160 (5.9%) showed an effect of 50% or more. The full list was thinned out, with strong results kept by preference.
# Molecular target: Nonstructural protein 3 (Zika virus) (UniProt A0A024AXB9)
# [1] = PRVABC59, Concentration 50.0 uM, Number of replicates 1.0
# [2] = PRVABC59, Concentration 15.0 uM, Number of replicates 1.0
# Chain of Nonstructural protein 3 (Zika virus) (A0A024AXB9 as listed by the source): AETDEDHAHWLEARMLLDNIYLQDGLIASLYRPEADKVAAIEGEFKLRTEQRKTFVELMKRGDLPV
structure (smiles),measurement,setting,value
CCCCCN(CCCCC)C(=O)C1CCN(c2ccc(C=O)cc2)CC1,inhibition,[1],26.1%
O=Cc1ccc(N2CCC(C(=O)Nc3c(F)cc(F)cc3Cl)CC2)cc1,inhibition,[1],23.6%
COc1cc2c(cc1NC(=O)c1cc(Cl)ccc1NS(=O)(=O)c1ccc(Oc3ccccc3Cl)cc1)oc1ccccc12,inhibition,[2],36.2%
O=C(Nc1ncccc1C(F)(F)F)c1cc(Cl)ccc1NS(=O)(=O)c1ccc(Oc2ccccc2Cl)cc1,inhibition,[2],25.1%
Cn1cc(NC(=O)c2cccc3ncccc23)cn1,inhibition,"PRVABC59, Concentration 49.5 uM, Number of replicates 2.0, Standard deviation 3.392303236065074 %",-6.29%
same,inhibition,"PRVABC59, Concentration 99.01 uM, Number of replicates 2.0, Standard deviation 4.211868261497117 %",-5.3%
same,inhibition,"PRVABC59, Concentration 198.0 uM, Number of replicates 2.0, Standard deviation 3.7498965706755105 %",-3.61%
O=Cc1ccc(N2CCC(C(=O)N3CCN(CCOCCO)CC3)CC2)cc1,inhibition,[1],21.2%
COc1ccc([C@H](C)NC(=O)c2cc(Cl)ccc2NS(=O)(=O)c2ccc(Oc3ccccc3Cl)cc2)cc1,inhibition,[2],35.3%
O=Cc1ccc(N2CCC(C(=O)Nc3ccc(Cl)nc3Cl)CC2)cc1,inhibition,[1],20.5%
c1cnc2c(C3CCN(Cc4ccc5[nH]cnc5c4)CC3)c[nH]c2c1,inhibition,"PRVABC59, Concentration 49.5 uM, Number of replicates 2.0, Standard deviation 2.816135776094685 %",1.64%
same,inhibition,"PRVABC59, Concentration 99.01 uM, Number of replicates 2.0, Standard deviation 1.9941147484327908 %",7.38%
same,inhibition,"PRVABC59, Concentration 198.0 uM, Number of replicates 2.0, Standard deviation 0.19707731493778816 %",19.3%
CC(C)(C)c1ccc(S(=O)(=O)N2CCN(C(=O)c3cc(Cl)ccc3NS(=O)(=O)c3ccc(Oc4ccccc4Cl)cc3)CC2)cc1,inhibition,[2],14.3%
COc1ccc(S(=O)(=O)n2nc(OC(=O)c3ccccc3)cc2N)cc1,inhibition,"PRVABC59, Concentration 49.5 uM, Number of replicates 2.0, Standard deviation 0.018531126353269887 %",99.1%
same,inhibition,"PRVABC59, Concentration 99.01 uM, Number of replicates 2.0, Standard deviation 0.03874003445206144 %",99.1%
same,inhibition,"PRVABC59, Concentration 198.0 uM, Number of replicates 2.0, Standard deviation 0.035373681367799316 %",99%
COc1ccc(S(=O)(=O)N2CCC(C(=O)Nc3nc4ccccc4s3)CC2)cc1,inhibition,"PRVABC59, Concentration 49.5 uM, Number of replicates 2.0, Standard deviation 3.281212488466362 %",4.02%
same,inhibition,"PRVABC59, Concentration 99.01 uM, Number of replicates 2.0, Standard deviation 0.8753020409515783 %",5.17%
same,inhibition,"PRVABC59, Concentration 198.0 uM, Number of replicates 2.0, Standard deviation 6.6794445217114635 %",7.79%
COc1ccc(S(=O)(=O)Nc2ccc(C(=O)O)cc2)cc1,inhibition,"PRVABC59, Concentration 49.5 uM, Number of replicates 2.0, Standard deviation 1.0137935505852833 %",2.03%
same,inhibition,"PRVABC59, Concentration 99.01 uM, Number of replicates 2.0, Standard deviation 1.063246976754026 %",4.7%
same,inhibition,"PRVABC59, Concentration 198.0 uM, Number of replicates 2.0, Standard deviation 1.989546367228998 %",3.61%
CN(Cc1cccc(F)c1F)C(=O)c1cc(Cl)ccc1NS(=O)(=O)c1ccc(Oc2ccccc2Cl)cc1,inhibition,[2],31.2%
CC(C)CCN(CCC(C)C)C(=O)c1cc(Cl)ccc1NS(=O)(=O)c1ccc(Oc2ccccc2Cl)cc1,inhibition,[2],18.8%
CS(=O)(=O)c1ccc(O)c(NC(=O)c2cc(Cl)ccc2NS(=O)(=O)c2ccc(Oc3ccccc3Cl)cc2)c1,inhibition,[2],32.3%
COc1nscc1-c1ccccc1C(=O)Nc1cnn(C)c1,inhibition,"PRVABC59, Concentration 49.5 uM, Number of replicates 2.0, Standard deviation 2.0613155081961194 %",-1.46%
same,inhibition,"PRVABC59, Concentration 99.01 uM, Number of replicates 2.0, Standard deviation 1.0972097923679232 %",1.42%
same,inhibition,"PRVABC59, Concentration 198.0 uM, Number of replicates 2.0, Standard deviation 0.19246139208887503 %",3.36%
O=C(Cn1sc2ccccc2c1=O)Nc1cccc(OCc2cn(CC(=O)Nc3ccccc3Oc3ccccc3)nn2)c1,inhibition,"PRVABC59, Concentration 49.5 uM, Number of replicates 2.0, Standard deviation 0.019067908615904634 %",53.7%
same,inhibition,"PRVABC59, Concentration 99.01 uM, Number of replicates 2.0, Standard deviation 0.0558469345004512 %",58.2%
same,inhibition,"PRVABC59, Concentration 198.0 uM, Number of replicates 2.0, Standard deviation 0.30102425600760013 %",69.5%
CCN(CC)S(=O)(=O)c1ccc(NC(=O)c2cc(Cl)ccc2NS(=O)(=O)c2ccc(Oc3ccccc3Cl)cc2)cc1,inhibition,[2],27.6%
Cc1nccn1-c1ccc(NC(=O)c2cc(Cl)ccc2NS(=O)(=O)c2ccc(Oc3ccccc3Cl)cc2)cc1,inhibition,[2],43.8%
CCN1CCN(c2ccc(NC(=O)c3cc(Cl)ccc3NS(=O)(=O)c3ccc(Oc4ccccc4Cl)cc3)cc2)CC1,inhibition,[2],17.1%
O=C(Nc1ccc(-n2ccnc2)cc1)c1cc(Cl)ccc1NS(=O)(=O)c1ccc(Oc2ccccc2Cl)cc1,inhibition,[2],63.6%
O=C(NCc1cccc(-n2cccn2)c1)c1cc(Cl)ccc1NS(=O)(=O)c1ccc(Oc2ccccc2Cl)cc1,inhibition,[2],33.4%
O=C(Nc1ccc(-n2cccn2)cc1)c1cc(Cl)ccc1NS(=O)(=O)c1ccc(Oc2ccccc2Cl)cc1,inhibition,[2],71.5%
COc1ccc([C@@H](C)NC(=O)C2CCN(c3ccc(C=O)cc3)CC2)cc1OC,inhibition,"PRVABC59, Concentration 10.0 uM, Number of replicates 1.0",22.9%
O=C(N[C@H](c1ccccc1)C(F)(F)F)c1cc(Cl)ccc1NS(=O)(=O)c1ccc(Oc2ccccc2Cl)cc1,inhibition,[2],60.6%
C[C@H](NC(=O)c1cc(Cl)ccc1NS(=O)(=O)c1ccc(Oc2ccccc2Cl)cc1)c1cccc(C(F)(F)F)c1,inhibition,[2],39.3%
O=C(N[C@H](c1ccccc1)[C@@H](O)c1ccccc1)c1cc(Cl)ccc1NS(=O)(=O)c1ccc(Oc2ccccc2Cl)cc1,inhibition,[2],45.7%
C[C@@H](CC(C)(C)c1ccccc1)NC(=O)c1cc(Cl)ccc1NS(=O)(=O)c1ccc(Oc2ccccc2Cl)cc1,inhibition,[2],18.2%
C[C@H](NC(=O)c1cc(Cl)ccc1NS(=O)(=O)c1ccc(Oc2ccccc2Cl)cc1)c1ccccc1C(F)(F)F,inhibition,[2],42.7%
CC(C)(C)[C@H](NC(=O)c1cc(Cl)ccc1NS(=O)(=O)c1ccc(Oc2ccccc2Cl)cc1)c1ccccc1,inhibition,[2],57.8%
Cc1cnccc1NC(=O)c1cccc(-n2cnnn2)c1,inhibition,"PRVABC59, Concentration 49.5 uM, Number of replicates 2.0, Standard deviation 4.148081450793093 %",-4.56%
same,inhibition,"PRVABC59, Concentration 99.01 uM, Number of replicates 2.0, Standard deviation 2.8220872377424997 %",-2.1%
same,inhibition,"PRVABC59, Concentration 198.0 uM, Number of replicates 2.0, Standard deviation 5.644174285824181 %",-3.31%
O=Cc1ccc(N2CCC(C(=O)Nc3ccc(F)cc3Br)CC2)cc1,inhibition,[1],20.8%
CCN(CCOc1ccccc1C)C(=O)C1CCN(c2ccc(C=O)cc2)CC1,inhibition,[1],25.1%
O=C(c1cc(Cl)ccc1NS(=O)(=O)c1ccc(Oc2ccccc2Cl)cc1)N1CCCN(c2ccc(C(F)(F)F)cn2)CC1,inhibition,[2],30%
CCN1CCOC[C@H]1C(=O)Nc1cc(Cl)cc(C(=O)NC(C)(C)CO)c1,inhibition,"PRVABC59, Concentration 49.5 uM, Number of replicates 2.0, Standard deviation 1.425535849610213 %",-1.8%
same,inhibition,"PRVABC59, Concentration 99.01 uM, Number of replicates 2.0, Standard deviation 1.345541763339264 %",-2.76%
same,inhibition,"PRVABC59, Concentration 198.0 uM, Number of replicates 2.0, Standard deviation 3.0049064318797343 %",-3.73%
